Only some compounds are listed: those with a hit (about 6% of all), similar ones and a draw of the others.
CRE-bla Fsk: CRE-bla signaling modulation under forskolin stimulation; CHO CRE-bla reporter (cAMP response element driving beta-lactamase), forskolin EC10, beta-lactamase ratio; Potency, µM (top dose mostly 38.2 µM), actives largely listed as activators; 2.5% of 71,000 active; active = well fitted activation curve with a large enough effect in the signal ratio, with a control signal flat, not every such curve was filed as active; inconclusive = small, poorly fitted or top-dose-only effect, or effect the other way, or a change in a side signal; the % refers to the signal ratio
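CRE-bla CHO cells stimulated with EC10 NKH 477 (water-soluble forskolin) and compound titrations, 3 h at 37C; beta-lactamase read with CCF4 after 2 h at room temperature. Activity from 460/530 nm emission ratio, AC50 values for positive or negative modulation.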
ERK AVP block: blocks ERK signaling stimulated by vasopressin | HEK293-V1b, vasopressin-stimulated pERK AlphaScreen | Potency, µM (top dose mostly 57.5 µM), most hits filed as inhibitors | AID 995 | 0.99% of 72,000 active; also: nearly all actives have a fitted effect of over 55% in size
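HEK293 cells stably expressing V1b receptor, preincubated 30 min at 37 °C with compound, then stimulated 5 min with 25 nM vasopressin. Phospho-ERK by AlphaScreen SureFire after 5 h RT; normalized to DMSO and vasopressin; AC50 by Hill fit.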
HEK293 cAMP cs: counter-screen for TSHR agonists: cAMP increase in parental HEK293; 2.5% of 73,000 active; Potency, µM (doses to about 57.1 µM), hits mostly activators; parental HEK293 CNG cAMP sensor, membrane potential fluorescence; also: nearly all actives have a fitted effect of over 55% in size
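Parental HEK 293 cells stably expressing a modified CNG channel (no TSHR) report cAMP rise as membrane depolarization. Membrane potential dye with 100 uM RO 20-1724 was loaded for 60 min at room temperature, then compound added for 30 min; fluorescence read at 590 nm.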
TSHR agonist: activates the human thyroid stimulating hormone receptor; P16473; HEK293-CNG-TSHR cells (CNG channel as cAMP sensor), membrane potential dye, cAMP; Potency, µM (titrated, usually from 57.1 µM), usual class: activators; 0.48% of 73,000 active; AID 926; active = well fitted activation curve with a large enough effect in the main read-out, with a control signal flat, not every such curve was filed as active; inconclusive = small, poorly fitted or top-dose-only effect, or a change in a side signal; inactive = no such curve, though single readings can be large or run the other way; reference of the percent scale not stated here;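 also: the control signal comes from parental cells without the receptor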
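HEK 293 cells stably expressing TSHR and a cAMP-gated CNG channel; parental CNG-only cells as counterscreen. Cells preloaded 60 min with membrane potential dye plus 100 uM RO 20-1724, then compound 30 min; fluorescence read at 590 nm.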
Each line names hits and unclear results; the compound was inactive in the other large screens. Unless noted, calls follow the shape of the dose curve; as a rule, active = well fitted curve in the direction sought with a large enough effect; inconclusive = small, poorly fitted or top-dose-only effect, or another doubt; inactive = no such curve, though single readings can be large; an effect the other way counts as inactive or inconclusive.

O=c1cnc2cncnc2n1Cc1ccccc1Cl	CRE-bla Fsk inconclusive, TSHR agonist 32µM
COc1ccccc1CNc1cc(-c2ccccc2Cl)ncn1	CRE-bla Fsk inconclusive, ERK AVP block inconclusive, HEK293 cAMP cs 16µM, TSHR agonist inconclusive
CCCCNc1nc(C)nc2c1nc(-c1ccccc1)n2CCN1CCCC1	ERK AVP block inconclusive, HEK293 cAMP cs inconclusive, TSHR agonist inconclusive
Cc1ccc(NC(=O)C2CCN(S(=O)(=O)c3cccc4cccnc34)CC2)nc1	ERK AVP block 32µM
O=C1c2ccccc2C(=O)N1CCCc1nc(-c2cccnc2)no1	none
CCN1C(=O)[C@H]2[C@H]3[C@H](O)[C@H](O)C/C(=N/OC[C@@H](O)COCc4ccco4)[C@@H]3CC[C@@H]2C1=O	none (no result: CRE-bla Fsk)
CCOC(=O)c1sc(NC(=O)c2ccc(CC)s2)nc1C	none
CC(C)Cn1c(-c2cccs2)nc2nc3ccccc3nc21	CRE-bla Fsk 12.6µM
COc1ccc2oc(-c3ccc(O)cc3)cc(=O)c2c1	CRE-bla Fsk 16µM, ERK AVP block 40µM, HEK293 cAMP cs inconclusive, TSHR agonist inconclusive
O=C(Nc1ccccc1)N1CC2(CCN(C(=O)c3cc(C(F)(F)F)cc(C(F)(F)F)c3)CC2)C1	none
CCOC(=O)C(NC(=O)c1ccc(OC)cc1)(OCC1(CC)COC1)C(F)(F)F (centres undefined)	CRE-bla Fsk inconclusive, TSHR agonist 7.9µM
CCOc1cc(CN2CCN(c3cccc(C(F)(F)F)c3)CC2)ccc1O	none
O=C(c1csnn1)N1CCC2(CC1)CCN(C(c1ccccc1)c1ccccc1)CC2	none
CO[C@@H]1COC(=O)[C@H](COCc2ccccc2)NC(=O)C/C=C\[C@@H](C)[C@H](OC)COC(=O)[C@H](COCc2ccccc2)NC(=O)C/C=C\[C@H]1C	none (no result: CRE-bla Fsk)
O=C(c1cccc(F)c1)N1CCN(C(=O)C2CC2)CC1	none
NC1=N[C@H](c2ccc(Cl)cc2)N(c2ccc(S(N)(=O)=O)cc2)C(N)=N1	none
CCCN(CCC)C(=O)CSc1nc2n[nH]c(C)c2c(=N)n1-c1ccc(OC)cc1	CRE-bla Fsk 1.6µM, ERK AVP block inconclusive
CC(C)C(c1nnnn1C1CCCCC1)N1CCc2ccccc2C1 (centres undefined)	HEK293 cAMP cs 5µM, TSHR agonist inconclusive
COc1ccccc1NC(=O)CSc1nnc(-c2ccco2)n1Cc1ccco1	HEK293 cAMP cs inconclusive, TSHR agonist inconclusive
O=c1c2c(-c3ccco3)csc2nc(SCc2cn3cccnc3n2)n1-c1ccccc1	CRE-bla Fsk 1µM, ERK AVP block inconclusive, HEK293 cAMP cs inconclusive, TSHR agonist inconclusive
COC(=O)c1ccc(C(NC(=O)OCc2ccccc2)/C(=C/[C@@H](C)C(=O)NCc2nc3ccccc3n2C)c2cccnc2)cc1 (some centres undefined)	none (no result: TSHR agonist)
Cc1cc2cc(CCNC(=O)CC(C)C)c(=O)[nH]c2cc1C	CRE-bla Fsk 13µM (no result: ERK AVP block)
CCOCCCn1c(=NC(C)=O)c(C(=O)OCC)cc2c(=O)n3ccccc3nc21	CRE-bla Fsk 13µM
COCCCn1c(=NC(=O)c2ccc3c(c2)OCO3)c(C#N)cc2c(=O)n3cccc(C)c3nc21	CRE-bla Fsk inconclusive
COc1cc(OC)c(OC)cc1CNc1cc(C)ccc1OC	ERK AVP block 25.1µM (no result: TSHR agonist)
Cc1ccc(CN(C(=O)Cn2nnc3ccccc32)C(C(=O)NCc2ccco2)c2cccs2)cc1 (centres undefined)	CRE-bla Fsk inconclusive, HEK293 cAMP cs inconclusive, TSHR agonist inconclusive
C[C@@H](C(=O)Nc1ccc2ccccc2c1)[C@@H]1C[C@@]1(C)[C@@H](NC(=O)c1cnccn1)c1ccccc1	CRE-bla Fsk inconclusive, HEK293 cAMP cs inconclusive, TSHR agonist inconclusive
COc1ccccc1OCCCn1c(=O)oc2ccc(C)cc21	none
CC(=O)CSc1ncnc2c1oc1ccccc12	CRE-bla Fsk 4µM
O=C(O)CCc1ccc(-c2ccccc2)[nH]1	none
CCc1nnc(NC(=O)CSc2nnc3c4ccccc4n(C)c3n2)s1	none
Cc1nc(NCCNC(=O)c2ccco2)c2c(C)c(C)sc2n1	CRE-bla Fsk 5.01µM, ERK AVP block inconclusive
CCNc1ncc2nc(-c3ccccc3)c(=O)n(CCC#N)c2n1	CRE-bla Fsk inconclusive, ERK AVP block inconclusive
C[C@@]12CCC(=O)C=C1CC[C@H]1[C@@H]2[C@@H](O)C[C@]2(C)[C@@H]1CC[C@@]2(O)C(=O)CO	none
CCOC(=O)c1sc(NC(=O)CSc2nnc3c4ccccc4n(CC)c3n2)nc1C	none

Screens (PubChem)
